Source: PubChem (The Scripps Research Institute Molecular Screening Center)
In the library only some 2.4% were active in any assay of this set; here they are far more common.
CHRM1 antagonist: antagonists of human M1 muscarinic receptor; AID 588852; CHO-K1 hM1, Fluo-8 calcium fluorescence, ACh EC80 antagonist; inhibition, % at 3 µM; actives 1.3% (n = 360,000);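 active = percent inhibition above its own plate's cutoff, namely the mean of that plate's compound wells plus 3 SD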;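 also: peak over basal fluorescence ratio during 140 s after agonist addition; 0% = ACh EC80 plus DMSO and 100% = DMSO alone without agonist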
Target sequence (P11229 whole entry, looked up): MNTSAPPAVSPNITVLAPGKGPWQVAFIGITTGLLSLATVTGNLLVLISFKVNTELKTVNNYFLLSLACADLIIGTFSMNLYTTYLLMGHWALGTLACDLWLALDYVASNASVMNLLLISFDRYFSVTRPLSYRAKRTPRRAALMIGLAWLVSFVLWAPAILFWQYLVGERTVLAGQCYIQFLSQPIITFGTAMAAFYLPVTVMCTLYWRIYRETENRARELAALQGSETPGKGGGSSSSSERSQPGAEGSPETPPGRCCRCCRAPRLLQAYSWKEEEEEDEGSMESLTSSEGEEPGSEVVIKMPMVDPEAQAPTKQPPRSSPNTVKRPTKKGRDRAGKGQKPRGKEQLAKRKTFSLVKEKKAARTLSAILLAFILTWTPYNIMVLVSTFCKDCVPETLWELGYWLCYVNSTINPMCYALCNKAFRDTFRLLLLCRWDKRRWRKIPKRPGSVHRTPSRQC
M1 PAM parental: nonselective activator or artifact in parental CHO-K1 calcium assay; ATP EC20, Fluo-8 calcium fluorescence; 0% at ATP EC20, 100% at ATP max; activation, % at 3 µM; actives 0.02% (n = 360,000);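 active = activation above the run cutoff, the mean activation of all test compounds plus 3 SD, cut at about 40% in these data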;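 also: peak over basal fluorescence ratio in a 140 s read after ATP addition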
M1 ag parental: nonselective activator or artifact in parental CHO-K1 cells; Fluo-8 calcium fluorescence; scaled to maximal ATP response, vehicle zero; activation, % at 3 µM; actives 0.48% (n = 360,000); AID 602248; in the data active = activation above about 15%;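 also: untransfected CHO-K1 host cells lacking M1 receptor as counterscreen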
CHRM1 agonist: human M1 muscarinic receptor agonism; CHO-K1 hM1, Fluo-8 calcium fluorescence, agonist mode; 0% DMSO, 100% acetylcholine EC100; activation, % at 3 µM; actives 0.33% (n = 360,000); AID 588814;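 active = activation above the run's mean compound activation plus 3 SD, cut at about 16% in these data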;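 also: peak over basal fluorescence ratio within a 140 s kinetic read after compound addition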
M1 PAM: human CHRM1 positive allosteric modulation | P11229 | activation, % at 3 µM | CHO-K1 hM1, Fluo-8 calcium fluorescence, ACh EC20; 0% = ACh EC20, 100% = maximal ACh | actives 0.088% (n = 360,000) | AID 588819; in the data active = activation above about 19%, passing the limit was not always enough
CHO-K1 Ca antag: nonselective inhibitor or artifact in parental CHO-K1 cells; ATP-induced calcium, Fluo-8 fluorescence; inhibition, % at 3 µM; actives 0.6% (n = 360,000); AID 602250;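 active = inhibition above a per-plate cutoff, the plate's mean sample inhibition plus 3 SD, cut at about 24% in these data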;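 also: 0% = DMSO plus EC80 ATP and 100% = DMSO alone without ATP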
Active calls of the source: *.

SMILES | CHRM1 antagonist | M1 PAM parental | M1 ag parental | CHRM1 agonist | M1 PAM | CHO-K1 Ca antag
COc1ccc(COC(=O)C2=C(C)NC(=O)NC2c2ccc(OC)c(OC)c2)cc1 (stereo not given) | -10 | -3 | 0 | 4 | 18 | 24*
CCOC(=O)Cn1c(=O)oc2cc(S(=O)(=O)NC3CCCCC3)ccc21 | 32* | -3 | 1 | -1 | -20 | 16
Cc1ccc2nc(/C(C#N)=C\c3ccc(N4CCOCC4)o3)[nH]c2c1 | 20 | -10 | 8 | 31* | -12 | 11
COc1ccc(S(=O)(=O)N2CCc3ccccc32)cc1C(=O)O | -15 | 23 | 2 | -5 | 5 | -17
CC(Oc1ccc(Cl)cc1)C(=O)Nc1ccc(S(=O)(=O)N2CCOCC2)cc1 (stereo not given) | 8 | 14 | 36* | 38* | -3 | 5
COCCn1c(N)c(Sc2ccccc2[N+](=O)[O-])c(=O)[nH]c1=O | -12 | 8 | 1 | -1 | 7 | -7
CCN1CCN(Cc2nc3cc(NC(=O)COc4ccc([N+](=O)[O-])cc4)ccc3n2C)CC1 | 61* | 3 | 0 | -6 | -16 | -20
Cc1ccc(S(=O)(=O)c2nc(S(=O)(=O)c3ccc(C)cc3)c(N3CCN(CCO)CC3)s2)cc1 | -6 | 17 | 3 | -3 | 6 | -18
COc1cc(OCc2ccccc2)c(C(=O)/C=C/c2ccc3c(c2)OCO3)c(OC)c1OC | -2 | 17 | 1 | -3 | -1 | -5
O=C(Nc1ccc(OCCO)cc1)c1csc([C@@H]2O[C@H](CO)[C@H](O)[C@H](O)[C@H]2O)n1 | -21 | 4 | 2 | -3 | 9 | 11
CC(=O)N(C(C)=O)c1ccc2c(c1)OCCO2 | -9 | 15 | 1 | -3 | 8 | -12
Cc1ccc2oc(NC(=O)N3CCOCC3)cc(=O)c2c1 | -6 | -4 | 0 | -1 | 10 | 31*
Cc1cc(C)nc(SCCCNCc2ccc(Br)cc2)n1 | 8 | -14 | 2 | 27* | -10 | 7
CN(C)N(Cc1ccccc1)C(=O)C(O)(c1ccccc1)c1ccccc1 | 5 | 13 | 3 | -8 | -7 | -4
Cc1c(C(=O)COC(C)(C)C)[nH]c2ccccc12 | -1 | 11 | 8 | 4 | -10 | -5
Cc1ccc(CNC(=O)C2CC3Cn4c(nc5cc(Cl)c(Cl)cc54)C3N2C)o1 (stereo not given) | 3 | 28 | 1 | -3 | 1 | -16
O=C(NOCc1ccccc1)c1ccc(Cl)cc1 | 41* | 7 | 0 | -7 | -22 | -13
Cc1ccc(S(=O)(=O)N2CCOCC2)cc1NC(=O)COC(=O)CCOc1ccc(C(C)(C)C)cc1 | 8 | -2 | 16* | 1 | -9 | -2
CCN1CCN(c2ncnc3c2c(-c2ccccc2)cn3-c2ccc(F)cc2)CC1 | -6 | 3 | 0 | -5 | 5 | -12
Cc1ccc(NS(=O)(=O)c2cccc(C(=O)NCC(c3ccco3)N3CCCC3)c2)cc1 (stereo not given) | -9 | -14 | 2 | -3 | 10 | -1
CCc1ccccc1-n1c(SCC(=O)N2CCCC2)nnc1-c1ccccn1 | -7 | 14 | 1 | -2 | 6 | -4
Cc1ccc(-c2nnn(CC(=O)N(CC(=O)NC3CCCCC3)c3cccc(F)c3)n2)o1 | 1 | 3 | 20* | 8 | 8 | 1
Cc1cc(C)c(C#N)c(SCC(=O)c2ccc(Cl)cc2Cl)n1 | 12 | 7 | 2 | -6 | -9 | -10
CCN1C(=O)C(CC(=O)Nc2ccccc2Cl)N(NC(=O)c2cccc(F)c2)C1=S (stereo not given) | -4 | 16 | 4 | -1 | 4 | -15
CSc1ccccc1C(=O)N1CCc2ccc(NC(=O)c3ccccn3)cc2C1 | -1 | -16 | 6 | 1 | -2 | 25*
SMILES | CHRM1 antagonist | M1 PAM parental | M1 ag parental | CHRM1 agonist | M1 PAM | CHO-K1 Ca antag
Cc1ccc(Nc2nc(-c3c(C)nc4ccccn34)cs2)cc1 | 23* | -8 | 4 | -5 | -11 | 5
COc1ccc(NC(=O)CN(C)C(=O)c2cc(-c3ccc(Cl)cc3)nc3ccccc23)cc1 | 20 | 3 | 8 | -4 | -4 | 8
O=C(C[n+]1cc(-c2ccccc2)n2c1CCC2)c1cccs1 | 3 | -8 | 1 | -16 | -2 | -11
C[C@@]12C(=O)Nc3cc(Cl)ccc3C(=O)N1[C@H]1c3ccccc3OC[C@@H]1[C@@H]2c1ccccc1 | 33* | -14 | 0 | -4 | -24 | 3
C(#CCN1CCCC1)CC(c1ccccc1)c1ccccc1 | 100* | 3 | 7 | -13 | -32 | -8
Cc1cc(Br)ccc1NCc1ccccn1 | -8 | 12 | 0 | -6 | 2 | -22
COC(=O)c1ccccc1NC(=O)N1CCN(C/C=C/c2ccccc2)CC1 | 3 | 16 | 1 | -9 | -7 | -22
COc1ccc(NS(=O)(=O)c2cccc(C(=O)N(C)CC(=O)Nc3ccc(C)cc3)c2)cc1 | -4 | 18 | 1 | -2 | 1 | -4
COc1cccc2cc(C(=O)NCc3ccccc3Br)c(=O)oc12 | 4 | 12 | 0 | -4 | 4 | -1
Oc1ccc(-c2n[nH]c(C(F)(F)F)c2-c2ccccc2)c(O)c1 | 42* | -4 | 8 | -3 | -24 | 28*
C=CCc1ccccc1OCC(O)CN1CCN(c2ccc(C)cc2)CC1 (stereo not given) | 7 | 0 | 0 | -2 | -7 | -15
CC(NC1CCN(Cc2ccccc2)CC1)c1ccc(F)cc1 (stereo not given) | 34* | 5 | 1 | -10 | -20 | -5
CC(/C=N/n1c(-c2n[nH]c3c2CCC3)n[nH]c1=S)=C\c1ccco1 | 67* | 18 | 0 | -6 | -27 | -9
COc1ccc(CCNC(=O)c2ccccc2NC(=O)CN2CCN(c3ccccc3O)CC2)cc1 | 28* | 10 | 8 | 2 | -8 | 7
CCC1CCCCN1S(=O)(=O)c1ccc(S(=O)(=O)N(Cc2cccs2)C2CC2)cc1 (stereo not given) | 63* | 5 | 2 | -10 | -36 | -10
Cc1cc(/C=N/NC(=O)c2ccc(O)cc2)c(C)n1C1CC1 | -4 | -13 | 0 | -1 | 1 | 28*
COc1ccccc1CN(C)C(=O)c1cc(-c2cc(OC)c(OC)c(OC)c2)nc2ccccc12 | 19 | 1 | 5 | -6 | -3 | -2
CCOC(=O)CN1C(=O)/C(=C/c2ccccc2Br)Oc2ccccc21 | -9 | 1 | 1 | -3 | 11 | -10
Cc1ccccc1CN1CCC(CNC(=O)C2CCCN(c3ncnc4c3nc3n4CCCCC3)C2)CC1 (stereo not given) | 101* | 1 | 2 | -14 | -41 | -20
COc1ccccc1N1CCN(Cc2cn[nH]c2-c2ccc(F)cc2)CC1 | -19 | 27 | 19* | 44* | 16 | -32
